# An excerpt weighted towards active compounds, which were near 3.4% of everything screened.
# TEAD-YAP block: TEAD-YAP interaction inhibition. hit rate 1.4% among 640,000. inhibition, % at 9.12 µM. AID 1259422. HEK-TIYL cells, TEAD-Gal4/YAP UAS-luciferase luminescence; in the data active = inhibition above about 32%
# FBW7 act: activators of human E3 ligase FBW7; Q969H0; AlphaScreen FBW7–phospho-cyclin E peptide binding, activator screen; normalized activity (activation), % at 26.1 µM; hit rate 0.13% among 650,000; AID 1259310; in the data active = normalized activity above about 1.9%;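 also: purified mutant Fbw7 with reduced substrate affinity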
# GPR151 activ: human GPR151 activation. Q8TDV0. PathHunter beta-arrestin GPR151 cells, luminescence. activation, % at 11.2 µM. hit rate 1% among 650,000. AID 1508602; in the data active = activation above about 4.9%
# MITF primary: inhibitors of human MITF. O75030. AlphaScreen MITF homodimerization, bead proximity signal. inhibition, % at 2.6 µM. hit rate 0.91% among 650,000; in the data active = inhibition above about 50%
# Target sequence (O75030 whole entry, looked up): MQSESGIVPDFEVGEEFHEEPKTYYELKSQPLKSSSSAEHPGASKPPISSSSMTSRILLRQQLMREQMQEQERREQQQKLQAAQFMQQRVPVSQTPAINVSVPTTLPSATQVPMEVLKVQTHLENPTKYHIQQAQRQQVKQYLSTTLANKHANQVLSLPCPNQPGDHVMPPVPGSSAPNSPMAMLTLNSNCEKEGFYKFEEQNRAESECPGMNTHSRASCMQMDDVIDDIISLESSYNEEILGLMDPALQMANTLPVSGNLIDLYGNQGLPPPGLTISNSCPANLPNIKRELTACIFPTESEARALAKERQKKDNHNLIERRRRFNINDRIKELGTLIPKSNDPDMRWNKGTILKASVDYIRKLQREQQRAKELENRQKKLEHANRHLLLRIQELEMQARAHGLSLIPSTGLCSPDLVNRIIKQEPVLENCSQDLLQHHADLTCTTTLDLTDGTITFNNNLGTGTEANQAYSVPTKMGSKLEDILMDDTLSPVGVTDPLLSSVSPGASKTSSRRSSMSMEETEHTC
# Hits are given with their value; n = inactive; x = not tested or not shown; ! = repeats disagree.
SMILES,TEAD-YAP block,FBW7 act,GPR151 activ,MITF primary
CCCCC[C@H]1C(=O)O[C@H](C)[C@H](NC(=O)c2cccc(NC=O)c2O)C(=O)O[C@@H](C)[C@@H]1OC(=O)CC(C)C,51.8,n,n,n
O=C1CC(c2ccccc2F)CN1 (configuration not stated),n,n,n,n
CNC(=O)Oc1cc([N+](=O)[O-])cc2cccnc12,74.5,n,n,96.0
COc1ccc(CN2CCN(C)CC2)cc1OC,n,n,n,n
CCN(CC)C(=O)c1ccc(NC(=O)c2ccccn2)cc1,41.9,n,n,n
O=C1C=C2C(=CCOC2O)O1 (configuration not stated),39.4,n,n,n
COc1cccc(CN2CCN(Cc3cccc(OC)c3)CC2)c1,n,n,n,n
CCOc1ccc(N2C(=O)/C(=C/c3ccc(Br)o3)C(=O)NC2=S)cc1,n,n,n,79.4
CC(C)N(C(=O)CCl)c1ccccc1,33.5,n,n,n
CC(C)(C)n1cc(C(=O)c2ccc3ccccc3c2O)cn1,49.6,n,n,n
CN1C(=O)NC(=O)/C(=C/c2ccc(Br)o2)C1=O,n,n,n,70.9
CC(=O)OC1CCC23C(=O)OC45CCC(C6=CC(=O)OC6)C4(C)CCC2C5CCC3(O)C1 (configuration not stated),101.5,n,n,n
CCN(CC)c1ccc(CNC(C)C(O)c2ccccc2)cc1 (configuration not stated),53.1,n,n,n
Cc1cc(-n2c(/C=C/c3ccc4c(c3)OCO4)nc3ccccc3c2=O)ccc1Br,n,n,n,n
O=c1[nH]c(O)c(N=Nc2ccc3c(c2)OCCO3)c(=O)[nH]1,62.4,n,n,n
Cc1cccc(CN2CCCC(C(=O)c3cccc(Cl)c3)C2)n1 (configuration not stated),n,n,n,n
Cc1ccc(/C=C2/C(=O)NC(=O)N(C)C2=O)cc1,n,n,n,n
COc1cc(C=C2C(=O)NC(=S)NC2=O)ccc1OCc1cccc(C(=O)O)c1,85.0,n,n,n
CN1CC=C(c2noc(CCC(=O)Nc3cccnc3Cl)n2)CC1,n,n,n,n
CC(=O)Oc1ccc(/C=C/c2cc(OC(C)=O)cc(OC(C)=O)c2)cc1,96.0,n,n,n
CC(N)[C@H](O)c1ccc(O)c(O)c1 (some centres not stated),n,n,n,89.1
CCC(N)C(=O)c1ccc(Br)cc1 (configuration not stated),n,n,n,n
CCN(CC)C(=O)c1ccc(NC(=O)CN2CCCCC2)cc1,n,n,n,n
CCOC(=O)C1=C(C)OC(N)=C(C(=O)OCCOC)C12C(=O)Nc1ccccc12 (configuration not stated),n,n,n,n
C[C@@H]1O[C@@H](O[C@H]2CC[C@]3(C=O)C4CC[C@]5(C)[C@@H](C6=CC(=O)OC6)CC[C@]5(O)C4CC[C@]3(O)C2)[C@H](O)[C@H](O)[C@H]1O (some centres not stated),101.2,n,n,n
SMILES,TEAD-YAP block,FBW7 act,GPR151 activ,MITF primary
COc1ccc(/C=C/c2cc(O)cc(O)c2)cc1,91.5,n,n,n
CC1(C)C(C(=O)Nc2c(Cl)cccc2Cl)C1(C)C,n,n,n,n
COc1ccc(OC)c(CNCCc2c[nH]c3ccccc23)c1,n,n,n,64.5
COc1ccc(OC)c(CN2CCN(c3ccccc3F)CC2)c1,n,n,n,n
CN1CCN(c2cccc3c2C(=O)c2ccccc2C3=O)CC1,37.4,n,n,n
CCOc1cc(-c2c(C#N)c(N)n3c(nc4ccccc43)c2C#N)ccc1OCc1cccc(C(F)(F)F)c1,n,n,n,n
CC(C)=CCC[C@]1(C)C=Cc2c(O)c3c(c(CC=C(C)C)c2O1)O[C@]12C(=CC4C[C@@H]1C(C)(C)O[C@@]2(C/C=C(/C)C(=O)O)C4=O)C3=O,75.2,n,n,n
CCC1/C=C/C=C/C[C@H](C)[C@@H](O)[C@](C)(O)C(=O)[C@@H](C)[C@H](O)[C@@H](C)C(=O)[C@H](C)[C@@H](O)[C@H](C)/C=C/C(=O)OC2[C@@H](C)C(CC1)OC1(CC[C@@H](C)C(C[C@H](C)O)O1)[C@@H]2C (some centres not stated),94.1,n,n,n
CN1CCN(Cc2cccc(F)c2)CC1,n,n,n,n
CC(=O)N1CCC2(CC1)OCc1cc(-c3cnc4ccccc4c3)ccc1O2,n,n,n,n
Fc1cnc(Nc2ccc(-n3cnc(N4CCOCC4)n3)cc2)cc1-c1cn[nH]c1 (tested in a mixture with another compound),36.0,n,n,n
N#CC(C#N)=NNc1cccc(Cl)c1Cl,n,n,n,n
CCN(CC)C1=NC(=[N+](CC)CC)c2ccccc21,74.0,n,n,n
CCOc1cc(CN2CCN(c3ccccc3F)CC2)ccc1O,n,n,n,n
CCCCCC[C@H]1C(=O)O[C@H](C)[C@H](NC(=O)c2cccc(NC=O)c2O)C(=O)O[C@@H](C)[C@@H]1OC(=O)CC(C)C,49.5,n,n,n
CCn1nc(/C=C/c2ccccc2)nc2c(=O)n(C)c(=O)nc1-2,33.0,n,n,n
CC(NCc1ccc(F)cc1)C(O)c1ccccc1 (configuration not stated),n,n,n,n
CCc1ccc(N2C(=O)NC(=O)/C(=C/c3ccc(C)o3)C2=O)cc1,n,n,n,n
O=C(Cc1c(F)cccc1Cl)N1CCN(Cc2ccc3c(c2)OCO3)CC1,n,n,n,n
COC1=CC(=O)O[C@@H](CCc2ccc3c(c2)OCO3)C1,n,n,n,n
CC(C)=CCCC1(C)C=Cc2c(O)c3c(c(CC=C(C)C)c2O1)OC12C(=CC4CC1C(C)(C)OC2(C/C=C(\C)C(N)=O)C4=O)C3=O (configuration not stated),37.7,n,n,n
CCN1CCN(Cc2cc(OC)c(OC)cc2Br)CC1,n,n,n,n
COc1ccc(C[C@H]2NC[C@H](O)[C@H]2OC(C)=O)cc1,103.5,n,n,n
c1ccc(C2=NN(c3ccccc3)N(c3ccccc3)N2)cc1,76.3,n,n,n
OC1/C(=C/c2ccc(-c3ccc(Cl)cc3)o2)N2CCC1CC2 (configuration not stated),n,n,n,n
SMILES,TEAD-YAP block,FBW7 act,GPR151 activ,MITF primary
O=C1NC(=O)C(=Cc2cc(Cl)ccc2OCc2ccc(C(=O)O)cc2)C(=O)N1,n,n,n,n
CN1CCN(Cc2ccccc2[N+](=O)[O-])CC1,n,n,n,n
N#Cc1ccc(C(=O)CN2CCCC2)cc1,n,n,n,n
O=C(Nc1ccncc1)C(=O)c1cn(Cc2ccc(Cl)cc2)c2ccccc12,44.6,n,n,n
CC(=O)O[C@H]1CC[C@]2(C=O)C3CC[C@]4(C)[C@@H](C5=CC(=O)OC5)CC[C@]4(O)[C@@H]3CC[C@]2(O)C1 (some centres not stated),102.2,n,n,n
CCc1ccc(CN2CCN(C(=O)Cc3ccccc3)CC2)cc1,n,n,n,n
CCOC(=O)C1C2NC(=S)N(c3ccc(Cl)cc3)C1(C)Oc1c(OC)cccc12 (configuration not stated),61.5,n,n,n
OC1CC2C(Cl)C1NC2(C(F)(F)F)C(F)(F)F (configuration not stated),n,n,n,n

# Source: PubChem BioAssay (The Scripps Research Institute Molecular Screening Center)
